# Laboratory results from PubChem BioAssay AID602144 (Vanderbilt Specialized Chemistry Center, 2011).
# Values joined by “and” are separate entries in the source; they are usually repeats but may differ in a detail not shown here. Identical values can stand only once. Unmarked numbers belong to inactive results. Active and inactive are the calls of the source. Cut-off read from the data, not from the text of the source: active = remaining activity below about 50%; inactive = the rest.
# Target: Phospholipase D1 (Homo sapiens) (UniProt Q13393)
# Test: cellular phospholipase D1 activity inhibition – Calu-1 cells, single concentration (AID 602144);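 note: tested at 200 nM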
# Conditions: cellular PLD1 activity, hits give low values
# Chain of Phospholipase D1 (Homo sapiens) (Q13393 whole entry, looked up): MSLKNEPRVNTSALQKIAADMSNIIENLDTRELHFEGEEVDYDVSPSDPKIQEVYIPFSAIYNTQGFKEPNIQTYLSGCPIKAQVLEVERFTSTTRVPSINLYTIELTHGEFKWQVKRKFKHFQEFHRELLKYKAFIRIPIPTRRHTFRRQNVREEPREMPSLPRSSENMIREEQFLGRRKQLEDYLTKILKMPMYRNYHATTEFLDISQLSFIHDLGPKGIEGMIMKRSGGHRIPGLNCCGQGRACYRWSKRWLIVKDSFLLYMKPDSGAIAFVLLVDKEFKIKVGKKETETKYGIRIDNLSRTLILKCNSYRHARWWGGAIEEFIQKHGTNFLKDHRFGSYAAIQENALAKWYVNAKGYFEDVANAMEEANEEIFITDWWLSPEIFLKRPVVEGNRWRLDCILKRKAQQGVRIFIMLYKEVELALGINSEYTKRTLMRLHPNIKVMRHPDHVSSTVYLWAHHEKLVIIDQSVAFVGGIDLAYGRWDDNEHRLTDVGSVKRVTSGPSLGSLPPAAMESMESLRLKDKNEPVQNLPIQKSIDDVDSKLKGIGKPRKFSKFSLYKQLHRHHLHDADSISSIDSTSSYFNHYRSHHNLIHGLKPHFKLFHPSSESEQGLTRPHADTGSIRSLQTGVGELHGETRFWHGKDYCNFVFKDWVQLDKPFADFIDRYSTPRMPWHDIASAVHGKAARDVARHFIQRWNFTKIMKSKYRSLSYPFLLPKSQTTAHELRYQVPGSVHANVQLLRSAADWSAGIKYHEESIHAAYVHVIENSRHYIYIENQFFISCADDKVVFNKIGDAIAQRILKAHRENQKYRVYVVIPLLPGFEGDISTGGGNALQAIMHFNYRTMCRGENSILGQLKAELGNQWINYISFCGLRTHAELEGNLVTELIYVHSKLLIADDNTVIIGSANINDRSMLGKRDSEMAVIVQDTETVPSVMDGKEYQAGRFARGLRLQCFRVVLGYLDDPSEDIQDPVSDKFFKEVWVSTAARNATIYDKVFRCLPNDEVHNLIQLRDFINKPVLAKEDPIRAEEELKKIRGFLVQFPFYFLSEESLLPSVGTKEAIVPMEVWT
# Chain of Phospholipase D1 (Homo sapiens) (Q13393 whole entry, looked up): as above
row,SMILES,remaining activity
1,O=C(NCCN1CCC2(CC1)C(=O)NCN2c1cccc(F)c1)c1ccc(OC(F)(F)F)cc1,96.9%
2,Cc1ccc(C(=O)NCCN2CCC3(CC2)C(=O)NCN3c2ccccc2)c(O)c1,89.1%
3,O=C(NCCN1CCC2(CC1)C(=O)NCN2c1ccc(F)cc1)c1ccc2cc(F)ccc2c1,94.6%
4,O=C(NCCN1CCC2(CC1)C(=O)NCN2c1ccccc1)c1cccc(Cl)n1,132%
5,C[C@@H](CN1CCC2(CC1)C(=O)NCN2c1ccc(F)c(F)c1)NC(=O)c1cc2cc(F)ccc2[nH]1,0% (active)
6,C[C@H](CN1CCC2(CC1)C(=O)NCN2c1ccccc1)NC(=O)c1cc(Br)c(Br)o1,71.8%
7,O=C(NCCN1CCC2(CC1)C(=O)NCN2c1ccc(Cl)cc1)c1ccc(F)cc1,123%
8,O=C(NCCN1CCC2(CC1)C(=O)NCN2c1ccccc1)c1cscn1,92.4%
9,O=C(NCCN1CCC2(CC1)C(=O)NCN2c1ccc(Cl)cc1)c1ccc(Cl)cc1,103%
10,C[C@@H](CN1CCC2(CC1)C(=O)NCN2c1ccc(F)c(F)c1)NC(=O)c1ccc(F)cc1,22.8% (active)
11,O=C(C#Cc1ccccc1)NCCN1CCC2(CC1)C(=O)NCN2c1ccccc1,87.1%
12,O=C(NCCN1CCC2(CC1)C(=O)NCN2c1ccccc1)c1cnco1,98%
13,O=C(NCCCCCCN1CCC2(CC1)C(=O)NCN2c1ccccc1)c1cnc2ccccc2c1,122%
14,CN(CCN1CCC2(CC1)C(=O)NCN2c1ccccc1)C(=O)c1ccc2ccccc2c1,84.1%
15,O=C(NCCN1CCC2(CC1)C(=O)NCN2c1ccccc1)c1cnc2ccccc2c1,130%
16,O=C(NCCN1CCC2(CC1)C(=O)NCN2c1cccc(Cl)c1)c1ccc2ccccc2c1,57.3%
17,O=C(NCCN1CCC2(CC1)C(=O)NCN2c1ccc(F)c(F)c1)c1cc2cc(F)ccc2[nH]1,69.1%
18,O=C(CCN1CCC2(CC1)C(=O)NCN2c1ccccc1)Nc1cnc2ccccc2c1,123%
19,C[C@@H](CN1CCC2(CC1)C(=O)NCN2c1ccc(F)c(F)c1)NC(=O)c1cnc2ccccc2c1,5.04% (active)
20,O=C(c1ccc2ccccc2c1)N1CCCC1CN1CCC(n2c(=O)[nH]c3ccccc32)CC1 (stereo not drawn),101% and 112%
21,O=C(c1ccc(F)c(F)c1)N1CCCC1CN1CCC(n2c(=O)[nH]c3ccccc32)CC1 (stereo not drawn),85.3% and 91.1%
22,O=C(COCc1ccccc1)NCCN1CCC2(CC1)C(=O)NCN2c1cccc(F)c1,108%
23,O=C(NCCN1CCC2(CC1)C(=O)NCN2c1ccc(F)cc1)c1cc2cc(F)ccc2[nH]1,48.1% (active)
